Screens deposited in PubChem BioAssay by several laboratories.
Rows were chosen to be rich in hits. Some 1.3% of all compounds tested hit in one or more screens of this group.
S1P2 ag: S1P2 receptor agonists, primary screen, cell-based; AID 729, 2007; S1P2-expressing cell line, agonist reporter read-out; activation, % at 4.5 µM; 0.46% of 97,000 active; in the data active means activation above about 16%;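 further: 0% = vehicle low control and 100% = maximal reference agonist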
Target sequence (O95136 whole entry, looked up): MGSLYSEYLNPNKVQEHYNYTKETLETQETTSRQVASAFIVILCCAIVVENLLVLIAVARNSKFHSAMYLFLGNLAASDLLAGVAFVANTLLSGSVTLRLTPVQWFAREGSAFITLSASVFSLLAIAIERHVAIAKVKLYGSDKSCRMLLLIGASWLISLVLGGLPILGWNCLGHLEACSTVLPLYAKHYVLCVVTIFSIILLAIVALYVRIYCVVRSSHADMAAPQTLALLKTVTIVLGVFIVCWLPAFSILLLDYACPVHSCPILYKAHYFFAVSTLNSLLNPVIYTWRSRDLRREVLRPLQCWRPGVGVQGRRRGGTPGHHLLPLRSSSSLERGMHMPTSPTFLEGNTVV
S1P2 antag: human S1P2 receptor antagonists, primary screen, cell-based | Sphingosine 1-phosphate receptor 2 (Homo sapiens), O95136 | cell-based S1P2 antagonist assay, inhibition at 5 uM | inhibition, % at 5 µM | 0.21% of 97,000 active | AID 736, 2007; in the data active means inhibition above about 45%;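 further: CRE beta-lactamase reporter cells expressing human S1P2 stimulated with S1P; 0% = agonist at EC80 alone and 100% = agonist plus reference antagonist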
GALR2 ag: GALR2 receptor agonists, primary screen, cell-based; Galanin receptor type 2 (Homo sapiens), O43603; GALR2-expressing cells, agonist activation read-out; activation, % (test concentration not listed); 0.48% of 140,000 active; AID 803, 2007; in the data active means activation above about 5%, passing the limit was not always enough;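 further: 0% = vehicle buffer wells and 100% = reference agonist at full effect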
F-actin modifier: modifiers of F-actin cytoskeleton organization, primary screen, imaging, HUVEC, phalloidin staining, high-content imaging; HUVEC TNFa F-actin phalloidin imaging; inhibition, % at 2 µM; 0.18% of 91,000 active; AID 836, 2007;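 active means inhibition above the batch mean plus 3 SD and confirmed as a hit by visual image inspection, cut at about 30% in these data, passing the limit was not always enough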
GALR2 antag: GALR2 antagonists in receptor-expressing cells, primary screen; Galanin receptor type 2 (Homo sapiens), O43603; antagonist mode; inhibition, % at 4 µM; 0.39% of 140,000 active;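 further: cells stimulated with galanin 1-16 at roughly its EC80; 0% = agonist challenge control and 100% = basal control without agonist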
GALR2 ant conf: GALR2 antagonists, retest of hits, confirmation, cell-based; inhibition, % at 4 µM; 60% of 480 active; shares compounds with GALR2 antag; AID 866, 2007; GALR2-expressing cells, antagonist mode, inhibition;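 further: cells stimulated with galanin at about its EC80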
BLA inhib ctr: inhibitors of NFAT-driven beta-lactamase reporter, confirmation, counter-screen for GALR2 antagonist project, CHO NFAT-bla cells, FRET readout; inhibition, % at 4.2 µM; 36% of 480 active; shares compounds with GALR2 antag; thapsigargin-stimulated;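 active means inhibition above the mean inhibition across tested compounds plus 3 SD, cut at about 27% in these data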;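 further: 0% = 500 nM thapsigargin stimulated wells and 100% = unstimulated BSA only wells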
* = called active by the depositor. Unless noted, no stated cut-off is given here; in the data, active means inhibition above about 27%; inactive means the rest.

For O=C(CNC(=S)N(Cc1ccccc1)Cc1cccnc1)NC1CCCCC1 the results were GALR2 ag 0 and GALR2 antag 6.
For CCOc1ccc2c(c1)C(C)=CC(C)(C)N2C(=O)Nc1ccccc1 the results were S1P2 ag 1, S1P2 antag 5, GALR2 ag -1, F-actin modifier -7, GALR2 antag 29*, GALR2 ant conf 8 and BLA inhib ctr 5.
For COc1ccccc1NC(=O)C1=C(C)NC(=O)NC1c1cc(C)cs1 (stereo unspecified) the results were GALR2 ag -2 and GALR2 antag -5.
`Oc1ccc(Nc2nc3ccccc3nc2Nc2ccc(O)cc2)cc1` gave S1P2 ag -1, S1P2 antag 21, GALR2 ag 0, F-actin modifier inconclusive, GALR2 antag 32*, GALR2 ant conf 34* and BLA inhib ctr 33*.
Screening N#Cc1cc2c(nc1SCc1nc3ccccc3[nH]1)CCC2 returned S1P2 ag 0, S1P2 antag 14, GALR2 ag 0, F-actin modifier -10, GALR2 antag 28*, GALR2 ant conf 30* and BLA inhib ctr 16.
O=C(Oc1ccccc1/C=C\C(=O)c1cc2ccccc2o1)c1ccccc1 was read as GALR2 ag -1, GALR2 antag 27*, GALR2 ant conf 26 and BLA inhib ctr 14.
Screening c1ccc(-n2nnnc2Oc2cccc3cccnc23)cc1 returned S1P2 ag -9, S1P2 antag 16, GALR2 ag -3, F-actin modifier 12 and GALR2 antag -1.
Screening CCOc1ccc(CC(=O)N2N=C(C)CC2(O)C(F)(F)F)cc1 (stereo unspecified) returned GALR2 ag 0 and GALR2 antag -10.
C#CC(=O)N(c1cccc(OC)c1)C(C(=O)NC1CCCC1)c1cccs1 (stereo unspecified) was read as S1P2 ag -8, S1P2 antag 41, GALR2 ag -2, F-actin modifier -26, GALR2 antag 62*, GALR2 ant conf 72* and BLA inhib ctr 58*.
`CC(=O)c1ccc(N2CCN(C(=O)COc3ccc(F)cc3)CC2)c(F)c1` gave GALR2 ag -2, GALR2 antag 28*, GALR2 ant conf 8 and BLA inhib ctr -2.
For CC1(C)CC(=O)/C(=C\c2cccc([N+](=O)[O-])c2)C(C)(C)N1 the results were GALR2 ag -1, GALR2 antag 27*, GALR2 ant conf 34* and BLA inhib ctr 13.
For COc1ccc(COc2cc(-c3cccc(OC)c3)nc3ccc(NC(=O)c4ccc(C)cc4)cc23)cc1 the results were GALR2 ag -2 and GALR2 antag 13.
Screening O=C1Nc2ccccc2/C1=C/C(=O)c1cccs1 returned S1P2 ag -7, S1P2 antag 4, GALR2 ag -3, F-actin modifier 4, GALR2 antag 27*, GALR2 ant conf 30* and BLA inhib ctr 11.
O=C(COC(=O)c1cccc(Cl)c1)Nc1cc(Cl)ccc1Oc1ccccc1 was read as GALR2 ag 0 and GALR2 antag -15.
CC(=O)c1c(C)[nH]c(C(=O)OCC(=O)Nc2ccc(C)cc2[N+](=O)[O-])c1C was read as GALR2 ag -1, GALR2 antag 40*, GALR2 ant conf 49* and BLA inhib ctr 11.
For COc1cc(C)ccc1OCCOCCOc1ccc([N+](=O)[O-])cc1 the results were GALR2 ag -1 and GALR2 antag 6.
Screening Cc1ccc(Cn2ncc(Cl)c(Cl)c2=O)cc1 returned GALR2 ag 0 and GALR2 antag 22.
Screening O=C(c1ccccc1)c1cc2ccc(O)cc2oc1=O returned S1P2 ag 0, S1P2 antag 12, GALR2 ag -1, F-actin modifier 7 and GALR2 antag 3.
`CCN(CC)C(c1ccc(C)cc1)c1nnnn1C1CCCCC1` (stereo unspecified) gave S1P2 ag -2, S1P2 antag 9, GALR2 ag -1, F-actin modifier -6 and GALR2 antag -8.
For Cc1csc(SCC(=O)NCCc2ccc(Cl)cc2Cl)n1 the results were GALR2 ag -1 and GALR2 antag -5.
Screening CCOC(=O)N/N=C\C=C\c1ccc2c(c1)OCO2 returned GALR2 ag 1 and GALR2 antag -6.
CCOc1ccc(C(=O)C(CCC(CN(C)C)C(=O)c2ccc(OCC)cc2)CN(C)C)cc1 (stereo unspecified) was read as GALR2 ag 3, GALR2 antag 39*, GALR2 ant conf 28* and BLA inhib ctr 30*.
`Cc1ccc(-c2csc(NC(=O)C3=NN(c4ccccc4)C(=O)CC3)n2)cc1` gave GALR2 ag -1, GALR2 antag 28*, GALR2 ant conf 20 and BLA inhib ctr 5.
`CC(C)c1ccc(OCC(=O)NCCO)cc1` gave GALR2 ag 0 and GALR2 antag -14.
Screening O=C(O)CNS(=O)(=O)c1ccc(Br)s1 returned GALR2 ag -1 and GALR2 antag 9.
Screening Cc1ccc(Sc2ccc(N)cc2C#N)cc1 returned S1P2 ag -2, S1P2 antag -3, GALR2 ag -1 and GALR2 antag 7.
Screening Cc1cc(Cl)c(OCCCCNC(C)(C)C)c(Br)c1 returned GALR2 ag 0 and GALR2 antag -3.
Screening CC(=O)c1c(C)nc(-c2ccc(Cl)cc2)nc1N=CN(C)C returned S1P2 ag -4, S1P2 antag -5, GALR2 ag -3, GALR2 antag 31*, GALR2 ant conf 20 and BLA inhib ctr 12.
For CCCCCOc1ccc(CSC(=N)N)cc1[N+](=O)[O-] the results were S1P2 ag 2, S1P2 antag 14, GALR2 ag 2, F-actin modifier -61 and GALR2 antag -16.
`Cn1c(=O)c2c(nc(SCC(=O)Nc3ccccc3)n2C)n(C)c1=O` gave GALR2 ag 0, GALR2 antag 28*, GALR2 ant conf 8 and BLA inhib ctr 1.
Screening CCOc1ccc(N=c2oc3cc(O)ccc3cc2C(=O)NCC2CCCO2)cc1 (stereo unspecified) returned S1P2 ag 1, S1P2 antag -14, GALR2 ag 7, F-actin modifier -32 and GALR2 antag 0.
For Cc1cc(C(F)(F)F)nn1Cc1n[nH]c(=S)n1-c1ccc(F)cc1 the results were GALR2 ag -1, GALR2 antag 63*, GALR2 ant conf 4 and BLA inhib ctr 5.
